In PubChem BioAssay (NCATS) one finds Potency and outcome data, which are given here for 35 compounds.

Experiment [1] is described as follows: qHTS for Inhibitors of the vitamin D receptor (VDR): Hit Validation using a Texas Red Assay (AID 602201). Note: potency is the fitted concentration of half-maximal effect. The settings on record: VDR coregulator binding, Texas Red fluorescence polarization, agonist-bound VDR ligand-binding domain; series mostly up to 57.1 µM. The procedure, abridged:
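Fluorescence polarization (Ex 595/Em 615 nm) of Texas Red (7 nM) with 1.5 uM VDR-LBD and LG19078 (final concentrations). Compounds were incubated for 2 hours at room temperature.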

For experiment [2], the target named is Vitamin D3 receptor (Homo sapiens) (UniProt P11473). Kind of experiment: qHTS for Inhibitors of the vitamin D receptor (VDR): Hit Validation in Primary Screen (AID 602199). Note: potency is the fitted concentration of half-maximal effect. Particulars: VDR-coactivator inhibition assay, qHTS confirmation. The procedure, abridged: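 Fluorescence polarization assay of VDR binding to Alexa 647-labelled SRC2-3 coactivator peptide: 800nM VDR with 5uM LG19078 agonist, compounds, 2 h at room temperature, read Ex 620 nm/Em 688 nm.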
Sequence of Vitamin D3 receptor (Homo sapiens) (P11473 whole entry, looked up, the tested form may be a part): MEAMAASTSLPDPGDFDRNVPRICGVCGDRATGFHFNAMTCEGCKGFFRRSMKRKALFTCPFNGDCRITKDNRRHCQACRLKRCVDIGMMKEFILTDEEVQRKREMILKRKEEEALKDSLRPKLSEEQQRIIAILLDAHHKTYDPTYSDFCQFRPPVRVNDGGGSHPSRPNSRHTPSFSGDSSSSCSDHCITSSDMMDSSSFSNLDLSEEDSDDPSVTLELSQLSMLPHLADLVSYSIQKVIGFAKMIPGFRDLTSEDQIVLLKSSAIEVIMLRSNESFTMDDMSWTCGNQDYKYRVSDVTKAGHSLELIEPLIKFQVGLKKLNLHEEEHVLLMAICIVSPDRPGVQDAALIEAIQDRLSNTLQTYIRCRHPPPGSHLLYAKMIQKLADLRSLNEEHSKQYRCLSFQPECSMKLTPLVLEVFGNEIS

Experiment [3] shares this target. Kind of experiment: qHTS for Inhibitors of the vitamin D receptor (VDR): Hit Validation using a Beta-Lactamase Assay (AID 602202). Note: potency is the fitted concentration of half-maximal effect. The settings on record: VDR beta-lactamase reporter cells, FRET ratio, cells co-treated with VDR agonist LG190178; series mostly up to 46.1 µM. In a few lines: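 Stably transfected HEK293 cells express a VDR–GAL4 DNA-binding-domain fusion driving a UAS beta-lactamase reporter, stimulated by agonist LG190178. Compounds were added 4 h after plating and incubated 18 h. A FRET beta-lactam substrate was then added for 2 h and cleaved substrate emission read at 447 nm.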

Experiment [4] can be described thus: qHTS for Inhibitors of WRN Helicase: Thiazole Orange DNA Binding Counterscreen (AID 720499).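 Note: drop in dye fluorescence marks compound binding to DNA; nearly all actives have a fitted effect of over 60% in size.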 Particulars: thiazole orange DNA binding displacement, fluorescence; series mostly up to 57.1 µM. The procedure, abridged: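 Counterscreen to remove nonspecific DNA binders from WRN helicase hits. Compounds were incubated 15 min at room temperature with 50 nM DNA and 100 nM ThO, then fluorescence was recorded (480 nm excitation, 530 nm emission).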

Experiment [5] deals with RecQ-like DNA helicase BLM (Homo sapiens) (UniProt P54132). Kind of experiment: qHTS for Inhibitors of WRN Helicase: BLM Helicase Counterscreen for WRN Inhibitors (AID 720503). Note: nearly all actives have a fitted effect of over 60% in size. The settings on record: Recombinant BLM helicase DNA unwinding, red fluorescence; series mostly up to 57.1 µM. The procedure, abridged:
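1 nM BLM, Tris pH 8.0/NaCl/MgCl2/DTT/Tween-20; cpd preinc 15 min RT; start w/ 100 nM DNA + 2 mM ATP final; fluorescence (ex 525/em 598) two reads 15 min apart; normalized to enzyme-free and DMSO controls.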

The target of experiment [6] is Bifunctional 3'-5' exonuclease/ATP-dependent helicase WRN (Homo sapiens) (UniProt Q14191). The experiment is described as follows: qHTS for Inhibitors of WRN Helicase: Confirmatory Assay for Cherry-picked Compounds. (AID 720497). Note: nearly all actives have a fitted effect of over 65% in size. Particulars: WRN helicase DNA unwinding, fluorescence kinetic; series mostly up to 57.1 µM. The procedure, abridged: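 WRN (20 nM) was preincubated 15 min at RT with compound, then started with 100 nM forked duplex oligonucleotide and 2 mM ATP. Unwinding was read kinetically by red fluorescence (ex 525/em 598 nm), normalized to enzyme-free and uninhibited controls.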
Sequence of Bifunctional 3'-5' exonuclease/ATP-dependent helicase WRN (Homo sapiens) (Q14191 whole entry, looked up): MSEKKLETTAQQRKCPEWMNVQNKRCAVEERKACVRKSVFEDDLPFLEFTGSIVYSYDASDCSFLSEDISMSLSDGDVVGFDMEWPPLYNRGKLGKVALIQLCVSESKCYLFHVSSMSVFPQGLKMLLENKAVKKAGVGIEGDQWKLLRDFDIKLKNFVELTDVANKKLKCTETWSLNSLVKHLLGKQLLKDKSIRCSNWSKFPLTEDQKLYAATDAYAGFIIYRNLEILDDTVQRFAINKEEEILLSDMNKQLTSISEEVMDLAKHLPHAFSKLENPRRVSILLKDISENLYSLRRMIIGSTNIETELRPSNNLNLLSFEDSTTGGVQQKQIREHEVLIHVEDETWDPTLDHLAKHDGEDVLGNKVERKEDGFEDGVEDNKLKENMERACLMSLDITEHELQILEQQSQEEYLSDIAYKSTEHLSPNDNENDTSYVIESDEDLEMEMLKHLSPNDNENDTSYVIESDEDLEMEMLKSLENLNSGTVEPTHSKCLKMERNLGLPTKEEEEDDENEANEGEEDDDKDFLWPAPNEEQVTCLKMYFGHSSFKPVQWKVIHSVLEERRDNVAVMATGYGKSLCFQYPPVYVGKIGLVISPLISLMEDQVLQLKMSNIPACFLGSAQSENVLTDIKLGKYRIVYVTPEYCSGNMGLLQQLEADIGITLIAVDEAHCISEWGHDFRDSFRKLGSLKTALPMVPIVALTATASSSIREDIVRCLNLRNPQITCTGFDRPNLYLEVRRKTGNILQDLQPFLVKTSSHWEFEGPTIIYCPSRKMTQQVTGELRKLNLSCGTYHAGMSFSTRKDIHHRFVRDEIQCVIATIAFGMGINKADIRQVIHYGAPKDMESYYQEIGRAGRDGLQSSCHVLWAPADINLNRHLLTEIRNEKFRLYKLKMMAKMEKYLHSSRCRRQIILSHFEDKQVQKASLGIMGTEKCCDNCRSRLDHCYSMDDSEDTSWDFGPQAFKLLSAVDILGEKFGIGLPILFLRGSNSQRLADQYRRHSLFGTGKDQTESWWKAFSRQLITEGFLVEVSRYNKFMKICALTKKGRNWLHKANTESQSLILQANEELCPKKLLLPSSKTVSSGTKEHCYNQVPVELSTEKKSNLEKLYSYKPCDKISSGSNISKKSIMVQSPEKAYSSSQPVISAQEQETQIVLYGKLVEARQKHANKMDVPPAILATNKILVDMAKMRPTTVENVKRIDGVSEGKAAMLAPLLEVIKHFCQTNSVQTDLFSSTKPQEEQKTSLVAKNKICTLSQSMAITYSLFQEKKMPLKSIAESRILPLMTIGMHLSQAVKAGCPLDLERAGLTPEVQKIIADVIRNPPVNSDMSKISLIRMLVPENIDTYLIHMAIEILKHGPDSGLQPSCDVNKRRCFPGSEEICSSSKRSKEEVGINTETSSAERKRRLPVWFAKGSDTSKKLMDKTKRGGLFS

The nature of experiment [7]: qHTS for Inhibitors of the vitamin D receptor (VDR): Hit Validation using a Cytotoxicity Assay (AID 602204).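 For Potency: cells co-treated with VDR agonist LG190178 at 300 nM; potency is the fitted concentration of half-maximal effect.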 Note: nearly all actives have a fitted effect of over 75% in size. The settings on record: cytotoxicity counter-screen, cell viability; series mostly up to 48.3 µM. The procedure, abridged:
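Using cycloheximide at high concentration as positive control and DMSO as negative, cells plated at 20,000 per well (4 h) are exposed to compounds for 18 h; ATP luminescence is read after 30 min.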

Experiment [8] deals with Vitamin D3 receptor (Homo sapiens) (UniProt P11473). The experiment is described as follows: qHTS for Inhibitors of the vitamin D receptor (VDR): Hit Validation using a Fluorescein Assay (AID 602200). Note: potency is the fitted concentration of half-maximal effect. The settings on record: VDR-coactivator binding, fluorescein fluorescence polarization. The procedure, abridged: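 Fluorescence polarization (Ex 495 nm/Em 520 nm) read after 2 h at room temperature, reporting disruption of binding between 1.5 uM VDR-LBD, liganded by 5 uM LG19078, and 5 nM fluorescein-labelled SRC2-3 coactivator peptide (final concentrations).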

Experiment [9] addresses 3',5'-cyclic-AMP phosphodiesterase 4B (Homo sapiens) (UniProt Q07343). Kind of experiment: qHTS Assay for Inhibitors of PDE-IV (AID 607; active = well fitted activation curve with a large enough effect in the main read-out, with a control signal flat, not every such curve was filed as active). The settings on record: HEK293 ACTOne CNG channel cells, membrane potential fluorescence; series mostly up to 22.9 µM. The procedure, abridged: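 The readout is membrane depolarisation from a cAMP-sensing CNG channel, detected with a potential dye at ex 535/em 590. Cells were HEK293-derived (endogenous PDE-IV) at 1000 cells/well, titrated up to 22.9 uM final.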

For experiment [10], the target named is Luciferin 4-monooxygenase (Photinus pyralis) (UniProt P08659). The experiment is described as follows: Biochemical firefly luciferase enzyme assay for NPC (AID 624030).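 Note: purified P. pyralis luciferase at 10 nM with luciferin and ATP substrate; nearly all actives have a fitted effect of over 70% in size.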 Particulars: purified P. pyralis luciferase, luminescence, 5 min; series mostly up to 58.6 µM. In a few lines: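 Counter-screen for direct inhibition of the luciferase enzyme by approved-drug library compounds, run at 10 nM enzyme in 50 mM Tris acetate (final). Luminescence was read within 5 min of enzyme-buffer addition and normalized to PTC124 versus DMSO (0%).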
Sequence of Luciferin 4-monooxygenase (Photinus pyralis) (P08659 whole entry, looked up): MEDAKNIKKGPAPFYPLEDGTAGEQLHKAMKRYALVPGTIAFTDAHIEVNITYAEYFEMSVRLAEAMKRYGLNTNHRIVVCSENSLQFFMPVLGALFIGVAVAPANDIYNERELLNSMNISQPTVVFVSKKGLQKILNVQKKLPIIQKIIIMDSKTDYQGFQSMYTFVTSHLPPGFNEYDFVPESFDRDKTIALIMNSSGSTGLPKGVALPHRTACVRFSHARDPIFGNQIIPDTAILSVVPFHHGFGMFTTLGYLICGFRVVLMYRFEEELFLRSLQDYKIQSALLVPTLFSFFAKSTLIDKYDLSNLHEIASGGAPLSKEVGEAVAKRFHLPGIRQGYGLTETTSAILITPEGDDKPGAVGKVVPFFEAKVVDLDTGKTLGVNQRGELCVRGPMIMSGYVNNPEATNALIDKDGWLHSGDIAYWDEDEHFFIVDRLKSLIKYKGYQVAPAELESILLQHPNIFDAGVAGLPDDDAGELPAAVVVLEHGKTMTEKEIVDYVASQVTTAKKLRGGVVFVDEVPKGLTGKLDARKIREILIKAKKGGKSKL

Molecules are shown by their SMILES. Inconclusive results are not listed. This is one part of the list. Active and inactive are the calls of the source. Unless noted, calls come from the whole dose curve; as a rule, active = well fitted curve in the direction sought with a large enough effect; inconclusive = small, poorly fitted or top-dose-only effect, or another doubt; inactive = no such curve, though single readings can be large; an effect the other way counts as inactive or inconclusive.

Sequence of 3',5'-cyclic-AMP phosphodiesterase 4B (Homo sapiens) (Q07343 whole entry, looked up): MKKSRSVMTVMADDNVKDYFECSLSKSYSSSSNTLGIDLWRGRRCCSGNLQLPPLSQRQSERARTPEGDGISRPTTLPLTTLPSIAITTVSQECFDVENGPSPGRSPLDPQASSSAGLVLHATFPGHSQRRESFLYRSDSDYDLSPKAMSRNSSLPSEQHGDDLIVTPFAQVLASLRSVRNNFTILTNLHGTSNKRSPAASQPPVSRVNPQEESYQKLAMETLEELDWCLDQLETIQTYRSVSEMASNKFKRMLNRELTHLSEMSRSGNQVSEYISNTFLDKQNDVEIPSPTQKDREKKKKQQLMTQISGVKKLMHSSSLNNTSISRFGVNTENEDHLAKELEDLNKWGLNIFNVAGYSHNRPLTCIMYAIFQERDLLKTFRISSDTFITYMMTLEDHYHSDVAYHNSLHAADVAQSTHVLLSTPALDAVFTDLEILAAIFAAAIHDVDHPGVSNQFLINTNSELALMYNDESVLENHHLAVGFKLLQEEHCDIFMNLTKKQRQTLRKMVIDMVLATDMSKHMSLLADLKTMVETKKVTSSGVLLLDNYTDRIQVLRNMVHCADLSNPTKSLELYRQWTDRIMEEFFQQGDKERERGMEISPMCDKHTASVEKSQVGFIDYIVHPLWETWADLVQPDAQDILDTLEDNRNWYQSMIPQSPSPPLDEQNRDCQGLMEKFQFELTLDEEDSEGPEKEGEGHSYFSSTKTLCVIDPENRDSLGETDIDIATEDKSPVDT
Sequence of RecQ-like DNA helicase BLM (Homo sapiens) (P54132 whole entry, looked up): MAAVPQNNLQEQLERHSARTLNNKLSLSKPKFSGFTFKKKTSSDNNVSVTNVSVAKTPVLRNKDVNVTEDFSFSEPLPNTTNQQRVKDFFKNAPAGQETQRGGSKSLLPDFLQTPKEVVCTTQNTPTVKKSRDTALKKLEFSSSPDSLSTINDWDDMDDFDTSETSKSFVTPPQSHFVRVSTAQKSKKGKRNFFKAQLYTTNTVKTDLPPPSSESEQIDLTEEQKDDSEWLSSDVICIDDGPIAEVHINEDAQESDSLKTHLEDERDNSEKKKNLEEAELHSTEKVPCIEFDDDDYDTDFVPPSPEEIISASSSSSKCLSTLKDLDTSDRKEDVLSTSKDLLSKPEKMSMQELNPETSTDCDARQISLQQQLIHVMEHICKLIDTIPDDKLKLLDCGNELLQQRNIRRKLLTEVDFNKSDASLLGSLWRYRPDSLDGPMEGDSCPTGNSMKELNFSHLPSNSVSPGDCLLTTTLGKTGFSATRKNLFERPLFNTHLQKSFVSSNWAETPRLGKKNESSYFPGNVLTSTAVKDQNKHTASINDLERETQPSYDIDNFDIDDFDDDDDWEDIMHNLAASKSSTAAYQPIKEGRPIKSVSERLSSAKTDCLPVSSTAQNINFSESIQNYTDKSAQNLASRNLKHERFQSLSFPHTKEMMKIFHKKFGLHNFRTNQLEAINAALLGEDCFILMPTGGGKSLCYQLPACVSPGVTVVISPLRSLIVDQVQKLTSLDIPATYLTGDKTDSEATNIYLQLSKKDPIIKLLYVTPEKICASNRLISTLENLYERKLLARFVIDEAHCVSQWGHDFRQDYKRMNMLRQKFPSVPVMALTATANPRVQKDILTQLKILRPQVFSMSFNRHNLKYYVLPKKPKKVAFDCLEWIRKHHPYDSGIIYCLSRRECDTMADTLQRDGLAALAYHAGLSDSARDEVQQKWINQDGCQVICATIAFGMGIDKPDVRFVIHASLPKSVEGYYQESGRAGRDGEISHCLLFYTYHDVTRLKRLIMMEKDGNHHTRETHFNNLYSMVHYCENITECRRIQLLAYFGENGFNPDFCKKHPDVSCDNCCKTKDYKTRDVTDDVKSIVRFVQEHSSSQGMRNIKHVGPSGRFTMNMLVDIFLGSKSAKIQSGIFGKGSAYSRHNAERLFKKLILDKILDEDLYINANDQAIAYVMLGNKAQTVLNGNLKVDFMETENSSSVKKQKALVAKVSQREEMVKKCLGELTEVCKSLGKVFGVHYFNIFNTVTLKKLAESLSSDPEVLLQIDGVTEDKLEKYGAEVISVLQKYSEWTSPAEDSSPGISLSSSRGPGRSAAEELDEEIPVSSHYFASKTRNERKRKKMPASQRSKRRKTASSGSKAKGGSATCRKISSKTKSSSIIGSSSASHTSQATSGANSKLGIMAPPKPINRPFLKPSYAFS

For the compound `O=c1nc(/C=C/c2cc([N+](=O)[O-])ccc2Cl)cc(C(F)(F)F)[nH]1`, in [1], the Potency is 3.55 µM (active).

As to `CCOC(=O)c1sc(NC(=O)CSc2nc(C)cc(C(F)(F)F)n2)c(C#N)c1C`, in experiment [2], the Potency is 11.9 µM (active). For the same compound, in experiment [3], the Potency entry is “inactive”. With `NC(=O)c1c(N)sc2c1CCCCC2`, in experiment [1], the Potency was 14.1 µM (active).

Regarding `O=C(CCN1CCc2ccccc2C(O)(c2ccccc2)C1)c1ccc2c(c1)OCCO2` (stereo not given), the Potency in experiment [2] was 10.6 µM (active). Moreover, in experiment [1], the Potency result is “inactive”. With `CC(=O)Nc1cccc(C(=O)/C=C/c2ccc(C)cc2)c1`, the Potency result in [1] is “inactive”. Take `CN(C)c1ccc(C=Nc2ccc(N(C)C)cc2)cc1`: the Potency in experiment [1] is 17.8 µM (active). Turning to `CC1(C)CC(=O)C(C(C2=C(O)CC(C)(C)CC2=O)c2ccc(O)c([N+](=O)[O-])c2)=C(O)C1`, the Potency entry in experiment [1] was “inactive”. As for `O=c1[nH]c2ccccc2n2c(-c3ccccc3)nnc12`, in experiment [2], the Potency is 9.47 µM (active). Also, the Potency result in experiment [4] and in experiment [5] was “inactive” each time. For `COC(=O)/C=C\C(=O)Nc1cccc([N+](=O)[O-])c1`, the Potency in experiment [2] was 5.32 µM (active); in [3], 14.6 µM (active). In addition, the Potency result in [6], in experiment [4] and in experiment [5] was “inactive” throughout. As to `O=[N+]([O-])/C=C/c1ccc2c(ccn2Cc2ccccc2)c1`, the Potency in experiment [2] is 6.7 µM (active); in experiment [3] it was 18.4 µM (active); in experiment [7] it was 9.2 µM (active). Take `c1ccc(OCc2nn3c(Cn4nnc5ccccc54)nnc3s2)cc1`: the Potency in [1] was 14.1 µM (active).

On to `CC(NC(=O)c1sc2cc([N+](=O)[O-])ccc2c1Cl)C(C)(C)C` (stereo not given), for which the Potency in experiment [1] is 3.55 µM (active).

For `C=CCOc1ccc(/C=C2/C(=O)ON=C2C)cc1OCC`, in [2], the Potency is 10.6 µM (active). The Potency entry in [3] and in experiment [7] was “inactive” in each case.

Consider `CC(C)(C)C(=O)Nc1ccc2c(c1)C(=O)C(=O)c1ccccc1-2`, for which, in [1], the Potency was 3.16 µM (active). For `O=C1C=C(c2ccc(Cl)cc2)C(=O)N1Nc1ccccc1`, the Potency in experiment [2] is 2.99 µM (active); in experiment [8], 1.78 µM (active); in experiment [7] it was 23.1 µM (active). Consider `O=C(/C=C/c1ccc(Cl)cc1)c1ccc([N+](=O)[O-])o1`, for which the Potency in [1] is 2.82 µM (active). Take `O=C(/C=C/c1ccc(Cl)cc1Cl)c1cccnc1`: the Potency in experiment [2] was 9.47 µM (active). Moreover, the Potency result in experiment [3] and in [7] was “inactive” in each case. With `Cn1c(/C(C#N)=C/c2ccc(C(F)(F)F)cc2)nc2ccccc21`, the Potency in [1] was 14.1 µM (active). Consider `Cc1nc(-c2ccccc2)sc1C(=O)/C=C/c1ccccc1`, for which the Potency in experiment [2] is 16.8 µM (active). Moreover, in [7], the Potency entry is “inactive”. `O=C1OC(NC(=O)c2ccccc2)C(n2cc(CO)nn2)=C1Cl` (stereo not given): the Potency result in experiment [1] was “inactive”. Take `S=C(NNc1ccnc2cc(Cl)ccc12)Nc1ccccc1Cl`: in experiment [1], the Potency is 14.1 µM (active).

Turning to `[O-]/[N+](=C\c1ccccc1)c1ccc(Br)cc1`, the Potency result in experiment [1] was “inactive”. For the compound `O=C1C=C(c2ccccc2)C(=O)N1Nc1ccccc1`, the Potency in experiment [1] is 3.55 µM (active). As to `O=C(Nc1ccccc1)c1nnsc1S(=O)(=O)c1ccc(Cl)cc1`, the Potency in experiment [2] was 16.8 µM (active); in [8] it was 7.08 µM (active). The Potency entry in experiment [4] and in [5] was “inactive” in each case. As for `COc1cccc(C(=O)C(C#N)=C(SC)SC)c1`, in experiment [1], the Potency entry is “inactive”. Consider `O=C(/C=C/c1cc(Br)ccc1O)c1ccco1`, for which the Potency result in [1] is “inactive”. In the case of `CSc1nnc(NC(=O)c2nc(S(=O)(=O)Cc3ccc(C)cc3)ncc2Cl)s1`, the Potency is 7.52 µM (active) in experiment [2], 5.8 µM (active) in [3] and 16.4 µM (active) in experiment [7]. The Potency result in experiment [1] was “inactive”.

Consider `COc1ccc(CS(=O)/C(Cl)=C(/Cl)C(=O)Nc2ccc(OC)nc2)cc1` (stereo not given), for which the Potency in experiment [2] was 5.97 µM (active); in experiment [3] it was 0.731 µM (active); in [7], 2.59 µM (active).

Take `CC(C)(C)C1C/C(=C/c2ccccn2)C(=O)/C(=C/c2ccccn2)C1` (stereo not given): the Potency in [1] was 3.16 µM (active). For the compound `O=S(=O)(/C(=C/c1ccc(C(F)(F)F)cc1)c1nc2ccccc2[nH]1)c1ccccc1`, the Potency entry in experiment [1] is “inactive”.

For the compound `COC(=O)[C@@]1(Cc2ccc(OC)cc2)[C@H]2c3cc(C(=O)N(C)C)n(Cc4ccccc4)c3C[C@H]2CN1C(=O)c1ccccc1`, in experiment [9], the call was inactive.

With `CO[C@@H]1[C@@H]([C@H](C)[C@@H]2O[C@@]3(CC[C@@](C)([C@H]4CC[C@@](C)([C@H]5O[C@H]([C@H]6O[C@](C)(O)[C@H](C)C[C@@H]6C)C[C@H]5O[C@H]5C[C@@H](OC)[C@H](OC)[C@@H](C)O5)O4)O3)C[C@@H](O)[C@@H]2C)O[C@@](O)(CC(=O)O)[C@H](C)[C@H]1OC`, in experiment [10], the Potency entry was “inactive”. Take `COC(=O)[C@@]1(Cc2ccc(OC)cc2)[C@H]2c3cc(C(=O)N4CCCC4)n(CCc4ccc(O)c(O)c4)c3C[C@H]2CN1C(=O)c1ccccc1`: in [9], the compound was classed as inactive. Still for that read-out and setting: next, `COC(=O)[C@@]1(Cc2ccc(OC)cc2)[C@H]2c3cc(C(=O)N4CCCC4)n(CCF)c3C[C@H]2CN1C(=O)c1ccccc1`: “inactive”. In the case of `c1ccc(C(OC2CCCN(CCc3ccc4c(c3)OCO4)C2)c2ccccc2)cc1` (stereo not given), the Potency entry in [10] was “inactive”.
